18 compounds from PubChem BioAssay can be followed below.

Where “and” joins values, the source holds several entries; their conditions need not be identical. Equal values may be shown once. Inconclusive results are not listed. Some structures have more than one record in an assay (separate samples or runs), and their calls can disagree. Calls of active or inactive are those of the source.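 Rule for the calls, unless noted: active = mean z-score across replicates of 1.96 or higher in either the MELAS or the Rieske mutant cell line; inactive = the rest.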

A short description of test [1]: SU-DIPG-VI glioma cell viability, MIPE4.0 library, CellTiter-Glo luminescence, qHTS (AID 1347066; cut-off not given, nearly all actives have AC50 up to about 30 µM;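 note: cells exposed to compound for 48 hours before readout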). The following applies: CellTiter-Glo ATP luminescence. (In ATP-based viability assays light output follows the ATP content of the culture.)
Test [2] is described as follows: survival rescue of mitochondrial mutant cells in low glucose, primary screen, MELAS cybrids, Rieske KO mouse fibroblasts, CellTiter-Glo (AID 1508586).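 Note: z relative to plate mean and SD of compound and empty wells.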
Test [3] has as its target NAD(+) hydrolase SARM1 (Homo sapiens) (UniProt Q6SZW1). Nature of the test: SARM1 TIR NADase inhibitors, cell lysate, NAD-Glo luminescence (AID 1508614;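 active = compound whose remaining NAD level is above about 45 nM, limit read from the data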;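 note: higher remaining NAD means stronger inhibition of SARM1 NADase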). The conditions noted are these: SAM-TIR HEK293T lysate NADase, at 1 µM, stronger effect = higher value.
Test [4] has as its target Mitogen-activated protein kinase 7 (Homo sapiens) (UniProt Q13164). Nature of the test: ERK5 transactivation activators in reporter cells, primary screen, cell-based, HTS (AID 1508626;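 active = luciferase signal above three times the same-plate solvent-only control wells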;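 note: luciferase driven by Gal4-ERK5 fusion binding five Gal4 sites before minimal TATA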). The conditions noted are these: HeLa Gal4-ERK5 transactivation, 18 h, at 5 µM, stronger effect = higher value.
The nature of test [5]: viability rescue of complex I mutant cybrids, primary screen, cell-based, galactose medium, ATP luminescence (AID 1645843;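 active = z-score of at least 1.8 in each of two replicates, scored against plate mean and spread of sample wells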;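 note: positive z means more ATP and so rescue of galactose-driven cybrid death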). The conditions noted are these: complex I mutant cybrid cells, 72 h, stronger effect = higher value.
Test [6] is described as follows: phospholipid biosynthesis inhibitors in animal cells, primary screen, cell-based, LOPAC library, screen 4 (AID 1347384; call rule not given here). The conditions noted are these: phospholipid biosynthesis inhibition screen, at 10 µM.
The nature of test [7]: SU-DIPG-XXV glioma cell viability, MIPE5.0 library, qHTS (AID 1347068; cut-off not given, nearly all actives have IC50 up to about 30 µM). (qHTS replaces the single test concentration by a dilution series.)
The nature of test [8]: sensitizers of A549 cells to miR-34 induction, primary screen, imaging, A549 dox-inducible miR-34, nuclei and caspase counts (AID 1347080;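 active = compounds whose cell count with miR-34 switched on is under 0.7 times the count with it off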). The conditions noted are these: A549 miR-34 inducible, Hoechst nuclei count, 48 h.
A short description of test [9]: inhibitors of Cryptococcus chitosan production, flow cytometry, Cibacron Brilliant Red staining (AID 1347148; call rule not given here;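 note: compound exposure lasted three days at 37 degrees C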). The conditions noted are these: Cryptococcus neoformans chitosan, stronger effect = lower value; at 10 µM unless noted. (In general: In flow cytometry, cells or beads pass a laser one at a time.)
Where [10] appears, read: MELAS cybrid survival, CellTiter-Glo 48 h, stronger effect = higher value.
[11] abbreviates: Rieske KO mouse fibroblast survival, CellTiter-Glo 72 h.
Setting [12] is: measured here: total cells with miR-34 induction, stronger effect = lower value.
[13] abbreviates: stronger effect = lower value, cell number ratio, induced over uninduced.
The mark [14] stands for this setting: measured here: relative caspase fold change +Dox/-Dox.
[15] abbreviates: measured here: total cells without miR-34 induction.

The term AC50 denotes the concentration at which the activity in the assay is half-maximal.

NAD(+) hydrolase SARM1 (Homo sapiens), sequence (Q6SZW1 whole entry, looked up, the tested form may be a part): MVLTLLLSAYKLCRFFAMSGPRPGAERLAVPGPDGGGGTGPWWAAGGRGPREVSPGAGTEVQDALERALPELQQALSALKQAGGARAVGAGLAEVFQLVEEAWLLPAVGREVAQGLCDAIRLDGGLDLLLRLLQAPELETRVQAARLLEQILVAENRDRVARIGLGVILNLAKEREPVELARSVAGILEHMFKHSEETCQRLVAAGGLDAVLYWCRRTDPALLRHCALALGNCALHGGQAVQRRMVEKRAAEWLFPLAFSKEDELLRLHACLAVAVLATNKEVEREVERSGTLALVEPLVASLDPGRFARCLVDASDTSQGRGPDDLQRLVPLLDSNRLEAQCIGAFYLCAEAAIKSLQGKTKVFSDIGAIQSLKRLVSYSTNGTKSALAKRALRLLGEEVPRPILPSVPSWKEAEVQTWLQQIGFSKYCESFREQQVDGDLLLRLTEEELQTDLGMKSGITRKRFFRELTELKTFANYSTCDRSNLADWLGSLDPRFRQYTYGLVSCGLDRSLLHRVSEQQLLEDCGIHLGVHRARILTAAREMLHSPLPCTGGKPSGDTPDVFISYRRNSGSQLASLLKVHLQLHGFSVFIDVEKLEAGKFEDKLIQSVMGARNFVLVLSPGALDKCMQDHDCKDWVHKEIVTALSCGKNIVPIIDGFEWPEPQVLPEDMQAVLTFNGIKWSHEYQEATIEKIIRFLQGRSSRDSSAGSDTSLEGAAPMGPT
Mitogen-activated protein kinase 7 (Homo sapiens), sequence (Q13164 whole entry, looked up, the tested form may be a part): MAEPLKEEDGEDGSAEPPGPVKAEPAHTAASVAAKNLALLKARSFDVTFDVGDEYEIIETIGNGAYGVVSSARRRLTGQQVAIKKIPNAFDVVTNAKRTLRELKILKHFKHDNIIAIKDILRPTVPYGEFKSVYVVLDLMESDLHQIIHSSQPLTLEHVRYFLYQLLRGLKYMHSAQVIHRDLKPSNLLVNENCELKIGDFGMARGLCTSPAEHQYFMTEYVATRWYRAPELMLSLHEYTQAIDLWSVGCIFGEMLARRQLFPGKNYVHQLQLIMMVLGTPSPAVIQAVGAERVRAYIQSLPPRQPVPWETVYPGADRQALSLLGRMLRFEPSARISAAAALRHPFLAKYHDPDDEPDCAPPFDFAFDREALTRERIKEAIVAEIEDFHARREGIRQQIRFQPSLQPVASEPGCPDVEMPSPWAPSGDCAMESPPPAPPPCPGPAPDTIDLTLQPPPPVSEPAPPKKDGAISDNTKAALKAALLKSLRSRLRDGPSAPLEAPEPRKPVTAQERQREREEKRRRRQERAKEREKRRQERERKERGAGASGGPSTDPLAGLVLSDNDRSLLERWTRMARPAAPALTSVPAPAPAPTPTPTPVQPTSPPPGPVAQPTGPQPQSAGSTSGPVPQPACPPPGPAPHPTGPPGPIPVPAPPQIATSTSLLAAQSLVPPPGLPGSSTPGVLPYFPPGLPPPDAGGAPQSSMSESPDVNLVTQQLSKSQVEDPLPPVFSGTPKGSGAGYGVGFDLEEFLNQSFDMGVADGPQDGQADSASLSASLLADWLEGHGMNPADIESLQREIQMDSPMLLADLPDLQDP

With `CN1CCN(CCCN2c3ccccc3Sc3ccc(Cl)cc32)CC1`, in [1], the AC50 is 16.6 µM (active). Moreover, the z-score is -0.995 (inactive) in [2] (setting [10]); -0.206 in test [2] (setting [11]); -1.35 (inactive) and -1.42 (inactive) in [5]. In addition, the remaining NAD in test [3] was 10 nM (inactive). Moreover, the luciferase signal in test [4] was 80 AU (inactive).
For `COc1cc2nc(N3CCN(C(=O)C4CCCO4)CC3)nc(N)c2cc1OC` (centres undefined), the result in [1] was inactive. Moreover, the z-score in [2] (setting [10]) is -0.37 (inactive) and 0.933 (inactive) and -0.482 (inactive); in test [2] (setting [11]), 0.344 and 0.726 and -1.05. Besides, the remaining NAD in [3] was 10 nM (inactive). For the same compound, in test [4], the luciferase signal is 64 AU (inactive).
Turning to `COc1cc2nc(N3CCN(C(=O)C4COc5ccccc5O4)CC3)nc(N)c2cc1OC` (centres undefined), the AC50 in test [1] was 23.5 µM (active). For the same compound, the call in [6] was inactive. In addition, the z-score in test [2] (setting [10]) was -0.637 (inactive) and 1.46 and 0.739; in [2] (setting [11]) it was 1.03 and 2.18 and 2.11; in [5], -0.385 (inactive) and -0.73 (inactive) and 0.525 (inactive). For the same compound, the remaining NAD in [3] is 10 nM (inactive). In test [4], the luciferase signal is 32 AU (inactive).
On to `C[C@](N)(Cc1ccc(O)c(O)c1)C(=O)O`, for which the outcome in test [1], in test [7] and in test [6] was inactive. Besides, the z-score is -1.52 (inactive) and -0.0357 (inactive) in [2] (setting [10]); -0.276 and -0.892 in [2] (setting [11]); -1.24 (inactive) and -0.53 (inactive) and -0.665 (inactive) in [5]. Further, the remaining NAD in test [3] is 10 nM (inactive). In test [4], the luciferase signal was 68 AU (inactive).
As to `COC(=O)C1=C(C)NC(C)=C(C(=O)OC(C)C)C1c1cccc2nonc12` (centres undefined), the compound was called inactive in test [1]. Further, in test [8] (setting [12]), the cell count is 7780 and 7900 and 7270. The z-score is -0.382 (inactive) and 0.324 (inactive) in [2] (setting [10]); 1.22 and 0.935 in test [2] (setting [11]); 1.15 (inactive) in [5]. In addition, the remaining NAD in [3] is 10 nM (inactive).
Regarding `CN1CCN2c3ccccc3Cc3ccccc3C2C1` (centres undefined), the compound was called inactive in test [1] and in test [6]. In addition, the z-score is -0.437 (inactive) and -0.163 (inactive) and -1.32 (inactive) in test [2] (setting [10]); 0.688 and 0.138 and 0.514 in test [2] (setting [11]); -0.385 (inactive) and 2.53 (active) and -0.36 (inactive) in test [5]. Also, the remaining NAD in test [3] is 10 nM (inactive). The luciferase signal in [4] is 48 AU (inactive).
On to `NS(=O)(=O)c1cc(C(=O)O)c(NCc2ccco2)cc1Cl`, for which, in [1], the compound was called inactive. Further, the z-score was -0.297 (inactive) and -0.16 (inactive) and 0.0353 (inactive) in test [2] (setting [10]); 0.703 and -0.228 and 0.451 in test [2] (setting [11]); 0.405 (inactive) and 0.415 (inactive) in [5]. Also, the remaining NAD in [3] is 10 nM (inactive). For the same compound, in test [4], the luciferase signal is 72 AU (inactive).
Take `CCOC(=O)C1=C[C@]2(CC)CCCN3CCc4c(n1c1ccccc41)[C@@H]32`: the AC50 in [1] was 26.4 µM (active). For the same compound, the fold fluorescence in test [9] was 12.8 [at 142.7 µM] (inactive). The compound was called inactive in test [6]. In addition, the z-score is 0.416 (inactive) and 0.251 (inactive) in [2] (setting [10]); 0.313 and -0.628 in test [2] (setting [11]); 0.33 (inactive) and -0.95 (inactive) and -0.445 (inactive) in test [5]. Also, in test [3], the remaining NAD was 10 nM (inactive). Besides, the luciferase signal in test [4] was 52 AU (inactive).
In the case of `Cc1cn([C@H]2C=C[C@@H](CO)O2)c(=O)[nH]c1=O`, the call in test [1] and in test [6] was inactive. Besides, the fold change in [8] (setting [13]) was 0.956 (inactive) and 1.02 (inactive); in [8] (setting [14]), 1.47 and 1.86. The cell count in test [8] (setting [12]) was 8230 and 8880; in test [8] (setting [15]), 8610 and 8700. Besides, the z-score is 0.426 (inactive) in [2] (setting [10]); -0.562 in test [2] (setting [11]); 0.32 (inactive) and 1.07 (inactive) in test [5]. Moreover, the remaining NAD in [3] is 21 nM (inactive).
Consider `Nc1ccc(S(=O)(=O)Nc2ccccn2)cc1`, for which the outcome in test [1] was inactive. The fold change in [8] (setting [13]) was 0.875 (inactive) and 0.859 (inactive); in [8] (setting [14]) it was 1.07 and 2.95. Also, the cell count in [8] (setting [12]) is 9140 and 10900; in test [8] (setting [15]), 10400 and 12600. For the same compound, the z-score in test [2] (setting [10]) was -0.349 (inactive); in test [2] (setting [11]), 0.469. For the same compound, in [3], the remaining NAD is 10 nM (inactive). Moreover, the luciferase signal in test [4] was 64 AU (inactive).
Take `CC(C)c1nc(CN(C)C(=O)N[C@H](C(=O)N[C@@H](Cc2ccccc2)C[C@H](O)[C@H](Cc2ccccc2)NC(=O)OCc2cncs2)C(C)C)cs1`: the call in test [1] was inactive. The z-score in test [2] (setting [10]) was -1.48 (inactive); in test [2] (setting [11]), 0.534. In test [3], the remaining NAD was 10 nM (inactive).
On to `CC(C)(Sc1cc(C(C)(C)C)c(O)c(C(C)(C)C)c1)Sc1cc(C(C)(C)C)c(O)c(C(C)(C)C)c1`, for which the outcome in test [1] and in [7] was inactive. Also, the fold change in test [8] (setting [13]) was 0.81 (inactive) and 0.886 (inactive) and 0.877 (inactive); in test [8] (setting [14]), 1.96 and 0.704 and 3.16. Moreover, the cell count in test [8] (setting [12]) is 8410 and 8070 and 11000; in test [8] (setting [15]) it was 10400 and 9110 and 12500. Also, the z-score in test [2] (setting [10]) was -0.245 (inactive) and 0.14 (inactive); in [2] (setting [11]), -0.773 and -0.118. Moreover, the remaining NAD in test [3] was 10 nM (inactive). The luciferase signal in [4] is 40 AU (inactive).
Turning to `CC(C)(C)NC(=O)[C@@H]1CN(Cc2cccnc2)CCN1C[C@@H](O)C[C@@H](Cc1ccccc1)C(=O)N[C@H]1c2ccccc2C[C@H]1O`, the AC50 in test [1] is 20.9 µM (active). Besides, the values for the z-score in [2] (setting [10]) and in [2] (setting [11]) were -0.264 (inactive) and 0.0624, respectively.
With `COc1cc(NS(=O)(=O)c2ccc(N)cc2)nc(OC)n1`, the outcome in [1] was inactive. For the same compound, the fold change in [8] (setting [13]) was 0.911 (inactive) and 0.916 (inactive) and 0.961 (inactive). In addition, the z-score in test [2] (setting [10]) was -0.175 (inactive) and 0.0464 (inactive) and -0.547 (inactive); in [2] (setting [11]), 0.68 and -0.334 and -1.37; in test [5], -0.135 (inactive). In addition, in test [3], the remaining NAD is 10 nM (inactive). Also, the luciferase signal in [4] is 48 AU (inactive).
As to `CC(=O)Oc1ccccc1C(=O)Nc1ncc([N+](=O)[O-])s1`, the AC50 in [1] was 9.59 µM (active). Besides, the compound was classed as inactive in [7]. Besides, the fold change in [8] (setting [13]) is 1.08 (inactive) and 0.866 (inactive); in test [8] (setting [14]), 1.12 and 1.29. The cell count in test [8] (setting [12]) was 2500 and 6120; in [8] (setting [15]), 2310 and 7070. Also, the z-score is -0.496 (inactive) and -0.13 (inactive) in test [2] (setting [10]); -2.39 and 0.602 in test [2] (setting [11]); -1.79 (inactive) in [5]. In addition, in test [3], the remaining NAD is 10 nM (inactive).
With `Cc1onc(-c2ccccc2)c1C(=O)N[C@@H]1C(=O)N2[C@@H]1SC(C)(C)[C@@H]2C(=O)O`, the compound was classed as inactive in test [1]. Moreover, the fold change in [8] (setting [13]) was 0.877 (inactive); in [8] (setting [14]) it was 6.72. For the same compound, the figures for the cell count in [8] (setting [12]) and in [8] (setting [15]) were 9940 and 11300, respectively. The z-score in test [2] (setting [10]) is 0.677 (inactive) and 0.0608 (inactive); in [2] (setting [11]), -0.0856 and 0.018; in [5], 0.945 (inactive). Besides, the remaining NAD in [3] is 10 nM (inactive). Further, the luciferase signal in test [4] is 64 AU (inactive).
For the compound `COc1ccc2c(c1)c(CC(=O)OCC(=O)O)c(C)n2C(=O)c1ccc(Cl)cc1`, in [1], the result was inactive. The fold change in [8] (setting [13]) is 0.914 (inactive) and 0.85 (inactive) and 0.854 (inactive); in test [8] (setting [14]) it was 1.04 and 0.882 and 1.4. For the same compound, the cell count in test [8] (setting [12]) was 8990 and 8100 and 8980; in test [8] (setting [15]) it was 9840 and 9530 and 10500. For the same compound, the z-score in test [2] (setting [10]) was -0.366 (inactive) and 0.477 (inactive) and -0.419 (inactive); in test [2] (setting [11]) it was 0.51 and 0.248 and -0.275; in test [5], 0.565 (inactive). Further, the remaining NAD in test [3] was 10 nM (inactive). For the same compound, the luciferase signal in test [4] was 52 AU (inactive).
Take `CN(C)CCC=C1c2ccccc2C=Cc2ccccc21`: the compound was called inactive in test [1], in [7] and in [6]. For the same compound, the z-score in [2] (setting [10]) was -1.05 (inactive) and 0.34 (inactive); in test [2] (setting [11]), -0.783 and 0.18; in test [5], -1.16 (inactive). In [3], the remaining NAD is 10 nM (inactive). For the same compound, in test [4], the luciferase signal was 52 AU (inactive).
